Experimental data reported in PubChem BioAssay (NCATS).
Results filed as inconclusive are left out. Where a call stands in place of a potency, no number is given. Activity calls are given as the source filed them. Calls follow the shape of the full dose curve.

Experiment: Primary qHTS for inhibitors of SARS-S pseudo-typed particle cell entry (AID 1479145); also: nearly all actives have a fitted effect of over 45% in size
Details: SARS-S pseudotyped particle cell entry, luciferase reporter; series mostly up to 57.1 µM

Row | Compound | Potency
1 | O=C(O)c1ccccc1Nc1cccc(C(F)(F)F)c1 | inactive
2 | O=C(O)/C=C\C(=O)O | inactive
3 | O=C(c1ccccc1)c1ccccc1 | inactive
4 | CC(=O)Nc1ccccc1 | inactive
5 | Cc1nnc(SCC2=C(C(=O)O)N3C(=O)[C@@H](NC(=O)Cn4cnnn4)[C@H]3SC2)s1 | inactive
6 | CC(=O)Oc1cccc(O)c1 | inactive
7 | CC(=O)OCC(=O)[C@@]1(OC(C)=O)[C@@H](C)C[C@H]2[C@@H]3C[C@H](F)C4=CC(=O)C=C[C@]4(C)[C@@]3(F)[C@@H](O)C[C@@]21C | inactive
8 | NS(=O)(=O)c1cc(-c2nn[nH]n2)c(NCc2cccs2)cc1Cl | inactive
9 | CC(C)OC(=O)OCOP(=O)(CO[C@H](C)Cn1cnc2c(N)ncnc21)OCOC(=O)OC(C)C | inactive
10 | CN[C@@H]1[C@H](O)[C@H](NC)[C@H]2O[C@@]3(O)C(=O)C[C@@H](C)O[C@H]3O[C@@H]2[C@H]1O | inactive
11 | CCCCC(=O)OCC(=O)[C@H]1[C@H](C)C[C@H]2[C@@H]3C[C@H](F)C4=CC(=O)C=C[C@]4(C)[C@@]3(F)[C@@H](O)C[C@@]21C | inactive
12 | O=c1[nH]cnc2[nH]ncc12 | inactive
13 | CN(C)CCc1c[nH]c2ccc(Cn3cncn3)cc12 | inactive
14 | CC(=O)NCc1c(I)c(NC(C)=O)c(I)c(C(=O)O)c1I | inactive
15 | CCCCCCCCCCCCCCCCCCO | inactive
16 | c1ccc2sc(SSc3nc4ccccc4s3)nc2c1 | inactive
17 | Cc1c(Nc2ncccc2C(=O)O)cccc1C(F)(F)F | inactive
18 | NC(=O)c1ncn([C@@H]2O[C@H](CO)[C@@H](O)[C@H]2O)c1O | inactive
19 | COCCCN1CCC(NC(=O)c2cc(Cl)c(N)c3c2OCC3)CC1 | inactive

Row | Compound | Potency
20 | O=C(O)[C@H](O)c1ccccc1 | inactive
21 | CS(=O)(=O)c1ccc([C@@H](O)[C@@H](CO)NC(=O)C(Cl)Cl)cc1 | inactive
22 | Nc1ccc(S(=O)(=O)Nc2ccnn2-c2ccccc2)cc1 | inactive
23 | Nc1nc(=O)n([C@@H]2CS[C@H](CO)O2)cc1F | inactive
24 | NS(=O)(=O)c1cc(C(=O)NN2C[C@H]3[C@H]4CCC(C4)[C@H]3C2)ccc1Cl | inactive
25 | CO[C@@]1(NC(=O)CSC[C@@H](N)C(=O)O)C(=O)N2C(C(=O)O)=C(CSc3nnnn3C)CS[C@@H]21 | inactive
26 | CC(C)(O/N=C(\C(=O)N[C@@H]1C(=O)N2C(C(=O)[O-])=C(C[n+]3ccccc3)CS[C@H]12)c1csc(N)n1)C(=O)O | inactive
27 | C[N+](C)(CCOc1ccccc1)Cc1cccs1 | inactive
28 | COCCCOc1ccnc(CS(=O)c2nc3ccccc3[nH]2)c1C (stereo unspecified) | inactive
29 | Cc1cccn2c(=O)c(-c3nnn[nH]3)cnc12 | inactive
30 | COC(=O)[C@@H]1[C@H]2C[C@H]3c4[nH]c5ccccc5c4CCN3C[C@@H]2CC[C@@H]1O | inactive
31 | Cc1noc(NS(=O)(=O)c2ccc(N)cc2)c1C | inactive
32 | CN/C(=C\[N+](=O)[O-])NCCSCc1csc(CN(C)C)n1 | inactive
33 | CC(C)(Oc1ccc(Cl)cc1)C(=O)OCCCOC(=O)C(C)(C)Oc1ccc(Cl)cc1 | inactive
34 | Cc1cc(O)c2c(O)c3c(O)cccc3cc2c1 | inactive
35 | O=C1[C@@H]2[C@H]3CC[C@H](C3)[C@@H]2C(=O)N1CCCCN1CCN(c2ncccn2)CC1 | inactive
36 | Cc1ccccc1OCC(O)CO (stereo unspecified) | inactive
37 | Cc1cc2cc3c(C)cc(=O)oc3c(C)c2o1 | inactive
38 | Nc1nc2[nH]cc(CCc3ccc(C(=O)N[C@@H](CCC(=O)O)C(=O)O)cc3)c2c(=O)[nH]1 | inactive

Experiment: Primary qHTS for Huh7 cytotoxicity: counterscreen for inhibitors of MERS-S pseudotyped particle cell entry (AID 1479147)
Details: cell viability read-out; series mostly up to 57.1 µM

Row | Compound | Potency
39 | O=C(O)c1ccccc1Nc1cccc(C(F)(F)F)c1 | inactive
40 | O=C(O)/C=C\C(=O)O | inactive
41 | O=C(c1ccccc1)c1ccccc1 | inactive
42 | CC(=O)Nc1ccccc1 | inactive
43 | Cc1nnc(SCC2=C(C(=O)O)N3C(=O)[C@@H](NC(=O)Cn4cnnn4)[C@H]3SC2)s1 | inactive
44 | CC(=O)Oc1cccc(O)c1 | inactive
45 | CC(=O)OCC(=O)[C@@]1(OC(C)=O)[C@@H](C)C[C@H]2[C@@H]3C[C@H](F)C4=CC(=O)C=C[C@]4(C)[C@@]3(F)[C@@H](O)C[C@@]21C | inactive
46 | NS(=O)(=O)c1cc(-c2nn[nH]n2)c(NCc2cccs2)cc1Cl | inactive
47 | CC(C)OC(=O)OCOP(=O)(CO[C@H](C)Cn1cnc2c(N)ncnc21)OCOC(=O)OC(C)C | inactive
48 | CN[C@@H]1[C@H](O)[C@H](NC)[C@H]2O[C@@]3(O)C(=O)C[C@@H](C)O[C@H]3O[C@@H]2[C@H]1O | inactive
49 | CCCCC(=O)OCC(=O)[C@H]1[C@H](C)C[C@H]2[C@@H]3C[C@H](F)C4=CC(=O)C=C[C@]4(C)[C@@]3(F)[C@@H](O)C[C@@]21C | inactive
50 | O=c1[nH]cnc2[nH]ncc12 | inactive
51 | CN(C)CCc1c[nH]c2ccc(Cn3cncn3)cc12 | inactive
52 | CC(=O)NCc1c(I)c(NC(C)=O)c(I)c(C(=O)O)c1I | inactive
53 | CCCCCCCCCCCCCCCCCCO | inactive
54 | c1ccc2sc(SSc3nc4ccccc4s3)nc2c1 | inactive
55 | Cc1c(Nc2ncccc2C(=O)O)cccc1C(F)(F)F | inactive
56 | NC(=O)c1ncn([C@@H]2O[C@H](CO)[C@@H](O)[C@H]2O)c1O | inactive
57 | COCCCN1CCC(NC(=O)c2cc(Cl)c(N)c3c2OCC3)CC1 | inactive

Row | Compound | Potency
58 | O=C(O)[C@H](O)c1ccccc1 | inactive
59 | CS(=O)(=O)c1ccc([C@@H](O)[C@@H](CO)NC(=O)C(Cl)Cl)cc1 | inactive
60 | Nc1ccc(S(=O)(=O)Nc2ccnn2-c2ccccc2)cc1 | inactive
61 | Nc1nc(=O)n([C@@H]2CS[C@H](CO)O2)cc1F | inactive
62 | NS(=O)(=O)c1cc(C(=O)NN2C[C@H]3[C@H]4CCC(C4)[C@H]3C2)ccc1Cl | inactive
63 | CO[C@@]1(NC(=O)CSC[C@@H](N)C(=O)O)C(=O)N2C(C(=O)O)=C(CSc3nnnn3C)CS[C@@H]21 | inactive
64 | CC(C)(O/N=C(\C(=O)N[C@@H]1C(=O)N2C(C(=O)[O-])=C(C[n+]3ccccc3)CS[C@H]12)c1csc(N)n1)C(=O)O | inactive
65 | C[N+](C)(CCOc1ccccc1)Cc1cccs1 | inactive
66 | COCCCOc1ccnc(CS(=O)c2nc3ccccc3[nH]2)c1C (stereo unspecified) | inactive
67 | Cc1cccn2c(=O)c(-c3nnn[nH]3)cnc12 | inactive
68 | COC(=O)[C@@H]1[C@H]2C[C@H]3c4[nH]c5ccccc5c4CCN3C[C@@H]2CC[C@@H]1O | inactive
69 | Cc1noc(NS(=O)(=O)c2ccc(N)cc2)c1C | inactive
70 | CN/C(=C\[N+](=O)[O-])NCCSCc1csc(CN(C)C)n1 | inactive
71 | CC(C)(Oc1ccc(Cl)cc1)C(=O)OCCCOC(=O)C(C)(C)Oc1ccc(Cl)cc1 | inactive
72 | Cc1cc(O)c2c(O)c3c(O)cccc3cc2c1 | inactive
73 | O=C1[C@@H]2[C@H]3CC[C@H](C3)[C@@H]2C(=O)N1CCCCN1CCN(c2ncccn2)CC1 | inactive
74 | Cc1ccccc1OCC(O)CO (stereo unspecified) | inactive
75 | Cc1cc2cc3c(C)cc(=O)oc3c(C)c2o1 | inactive
76 | Nc1nc2[nH]cc(CCc3ccc(C(=O)N[C@@H](CCC(=O)O)C(=O)O)cc3)c2c(=O)[nH]1 | inactive
